Hits are enriched below; roughly 22% of the tested compounds scored in any of these assays.
Cycloheximide cs: counter-screen for Shiga toxin inhibitors: cycloheximide protein synthesis inhibition. cell reporter, cycloheximide protein synthesis inhibition counterscreen. max response, %. AID 2314. 300,000 compounds, 12% hits; in the data active = max response mostly above about 13%, no sharp cut-off; inactive = mostly below about 14%; note: read at 38.3 µM for the half of the compounds with a filed dose; 0% is about no effect
Shiga inhibitor: blocks Shiga toxin action in Vero cells | Vero cells, Shiga toxin protein synthesis inhibition reporter | inhibition, % at 38.7 µM | 290,000 compounds, 9.2% hits; in the data active = inhibition mostly above about 28%, no sharp cut-off; inactive = mostly below about 43%; note: 0% is about no effect
Pf growth 48h: P. falciparum growth inhibition at 48 hours (one generation); Potency, µM (doses to about 28.7 µM), inactives show at the highest dose activity change, negative = inhibition, most hits filed as inhibitors; P. falciparum luciferase growth in erythrocytes, 48 h; 310,000 compounds, 5.9% hits; note: potency is the fitted concentration of half-maximal effect; % is set by controls: 0 for no effect and ±100 for the full control effect
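Cell-based growth assay: transgenic P. falciparum expressing firefly luciferase, cultured in red cells within RPMI 1640 containing 0.5% w/v Albumax, 24 mM bicarbonate and gentamycin. A drop in luciferase activity indicates inhibition.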
LmPK inhibitor: LmPK (Leishmania mexicana) enzyme inhibition. purified LmPK, Kinase-Glo ATP luminescence, 1 h. Potency, µM (top dose mostly 57.5 µM), without a hit: at the top dose activity change, negative = inhibition, most hits filed as inhibitors. 290,000 compounds, 0.37% hits. AID 1721; note: potency is the fitted concentration of half-maximal effect; % is set by controls: 0 for no effect and ±100 for the full control effect
Target sequence (Q27686 whole entry, looked up): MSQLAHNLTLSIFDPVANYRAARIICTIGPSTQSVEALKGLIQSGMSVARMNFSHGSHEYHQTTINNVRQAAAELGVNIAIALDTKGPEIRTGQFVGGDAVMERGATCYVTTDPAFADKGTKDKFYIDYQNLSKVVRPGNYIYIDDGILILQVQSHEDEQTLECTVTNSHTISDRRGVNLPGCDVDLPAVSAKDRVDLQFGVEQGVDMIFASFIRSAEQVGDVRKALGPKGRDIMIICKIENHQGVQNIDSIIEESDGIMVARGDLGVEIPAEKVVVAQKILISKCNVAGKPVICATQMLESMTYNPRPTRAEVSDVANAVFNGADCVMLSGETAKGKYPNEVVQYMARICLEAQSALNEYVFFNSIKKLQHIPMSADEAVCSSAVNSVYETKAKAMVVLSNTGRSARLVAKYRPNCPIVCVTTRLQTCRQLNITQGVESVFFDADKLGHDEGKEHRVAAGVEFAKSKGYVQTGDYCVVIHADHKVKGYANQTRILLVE
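Pyruvate kinase activity monitored as ATP production (luciferase luminescence). Conditions: 0.1 nM enzyme, 0.5 mM PEP, 0.1 mM ADP, 1 h, RT; normalized against uninhibited and no-enzyme wells.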
Pf growth 96h: P. falciparum growth inhibition at 96 hour, primary screen for plastid delayed-death inhibitors. P. falciparum luciferase reporter growth, 96 h. 320,000 compounds, 6.9% hits. Potency, µM (highest dose often 28.7 µM), without a hit: top-dose activity change, negative = inhibition, actives largely listed as inhibitors. AID 504834; note: potency is the fitted concentration of half-maximal effect; % is set by controls: 0 for no effect and ±100 for the full control effect
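P. falciparum expressing integrated firefly luciferase grown in erythrocytes (2% hematocrit, 0.05% parasitemia final) with compounds for 96 hours at 37 C, 5% CO2. Growth inhibition read as loss of luminescence after adding luciferase detection reagent.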
The depositor's hits bear a star; ? = inconclusive; / = no result shown. Unless noted, calls come from the whole dose curve; as a rule, active = well fitted inhibition curve with a large enough effect; inconclusive = small, poorly fitted or top-dose-only effect, or another doubt; inactive = no such curve, though single readings can be large or run the other way.

SMILES	Cycloheximide cs	Shiga inhibitor	Pf growth 48h	LmPK inhibitor	Pf growth 96h
O=C(OC1CCOC1=O)C1CCN(S(=O)(=O)c2c(Cl)cccc2Cl)CC1 (configuration not stated)	/	/	?	/	9%
Cc1cccc(-c2cc(C(=O)N3CCCc4ccccc43)c3ccccc3n2)c1	22*	7	8.3µM*	4%	?
N#Cc1c(Oc2cccc(OS(=O)(=O)CCCC(F)(F)F)c2)cccc1C(F)(F)F	5	24	/	/	/
O=C(Nc1ccc(F)cc1)c1cc(S(=O)(=O)Nc2ccc(F)cc2)cs1	0	-9	13%	9%	12µM*
CC1Sc2ccc(S(=O)(=O)N3CCC(C(=O)NCC(C)c4ccccc4)CC3)cc2NC1=O (configuration not stated)	-2	0	?	-1%	-27%
Cc1cnc(C(=O)OCC(=O)NC(C)CCc2ccccc2)cn1 (configuration not stated)	-1	20	29%	3%	28%
COC(=O)c1ccccc1NC(=O)CSc1nncn1C	3	4	12µM*	5%	-4%
OC(c1cc(C(F)(F)F)nc2c(Cl)cc(Cl)cc12)C1CCCCN1 (configuration not stated)	-5	-15	0.013µM*	4%	0.0033µM*
O=C(CCc1ccccc1)NCC(=O)N/N=C/c1ccc2c(c1)OCO2	19*	53*	18%	-8%	0%
COc1ccccc1Cn1c(SCC#N)nc2cc(C(=O)N3CCC4(CC3)OCCO4)ccc2c1=O	-2	-26	?	-2%	9.3µM*
O=C1OCCN/C1=C\C(=O)c1ccccc1	-1	-3	89%	3%	115%
COc1ccc(NC(=O)CSc2nc(C)cc(C)n2)cc1	-7	-22	8%	0%	74%
Cc1ccc(/C(N)=N/OC(=O)/C=C/c2ccccc2)cc1	23*	55	52%	0%	48%
Cc1cccc(C(=O)NCC(=O)NNC(=O)c2ccccc2O)c1	/	/	6%	/	31%
Cc1cc(OC(=O)c2ccco2)c2c3c(c(=O)oc2c1)CCCC3	-3	-5	/	6%	3.7µM*
CCN1CCN(C(=O)C2c3cc(OC)c(OC)cc3C(=O)N3CCc4ccccc4C23)CC1 (configuration not stated)	-3	-2	-14%	3%	-16%
O=C(Nc1ccc(Oc2c(F)c(F)c(F)c(F)c2F)cc1)OC1CCN2Cc3ccccc3N=C12 (configuration not stated)	-1	30	?	-8%	2.6µM*
COc1ccc(-c2cccc(C3CC=CC4C3C(=O)N(Cc3ccccc3)C4c3ccc(OC)c(Cl)c3)c2)cc1 (configuration not stated)	-1	19	12µM*	-6%	9.3µM*
S=C(Nc1ccc(-c2nc3ccccc3[nH]2)cc1)Nc1cccnc1	61*	66*	?	0%	-55%
Cc1ccc(NC(=O)/C(CN(C)C)=N\O)cc1	27*	62*	121%	5%	6%
CC(Oc1cccc(Cl)c1)C(=O)Nc1nc(-c2ccccn2)cs1 (configuration not stated)	/	/	2.6µM*	/	2.6µM*
COc1ccccc1-c1nnc2sc(COc3ccc(F)cc3)nn12	1	-7	1.5µM*	4%	18%
O=c1[nH]c(/C(Cl)=C/c2cccc(F)c2)nc2cc(C(F)(F)F)ccc12	3	3	15%	4%	-15%
CC(C)N1CCN(Cc2c[nH]c3ccccc23)CC1CCO (configuration not stated)	-3	14	18%	4%	1%
CCOc1ccccc1N1CC(C(=O)Nc2cc(S(C)(=O)=O)ccc2Cl)CC1=O (configuration not stated)	/	/	-2%	/	5%
SMILES	Cycloheximide cs	Shiga inhibitor	Pf growth 48h	LmPK inhibitor	Pf growth 96h
COc1cccc(-n2nnc3c(=O)n(CC(=O)OCc4ccccc4)cnc32)c1	-2	12	13%	-1%	0.17µM*
Cc1cccc(NC(=O)CN2CCC(NC(=O)C3CCCCC3)CC2)c1C	-2	-14	6%	-4%	4.1µM*
Cc1ccc(S(=O)(=O)N2CCOCC2)cc1NC(=O)Cn1nc(C)c([N+](=O)[O-])c1C	/	/	0%	/	4%
FC(F)(F)c1ccc2c(c1)ncn2C1CCN(Cc2nnnn2C2CCCCC2)CC1	-3	-6	4.1µM*	3%	-1%
Cc1nc2ccccc2n1CC(=O)OCC(=O)NCCc1ccccc1	-3	-13	/	1%	26%
CC(C)(C)c1ccc(-c2csc(NNC3=NCCCCC3)n2)cc1	20*	30	10µM*	8%	/
CC(C)OP(=O)(c1ccc(N(C)C)cc1)C(Nc1ccccc1)c1ccccc1 (configuration not stated)	-2	-5	8.3µM*	4%	?
COCc1ccccc1C1=CC(=O)C[C@H](c2ccc(OC)cc2)C1	/	/	33%	/	8%
S=c1[nH]c(-c2ccc(Cl)cc2)cs1	0	3	34%	-7%	-4%
CCOC(=O)Cc1csc(NC(=O)c2csc(C)c2)n1	28*	35*	37%	0%	/
COCc1cc(C)nc(SCC(=O)Nc2ccccc2N2CCOCC2)c1C#N	1	-10	?	0%	?
Nc1ccc(-c2nc3ccc([N+](=O)[O-])cc3[nH]2)cc1	63*	52	177%	-19%	?
Cc1cc(SCc2ccc([N+](=O)[O-])cc2)nc(=O)[nH]1	23	22	29%	2%	-11%
CCOC(=O)c1ccc(S(=O)(=O)Nc2cc(C(=O)O)ccc2Cl)cc1	5	23	-2%	2%	10%
C=CCOC(=O)C1=C(C)NC(C)=C(C(=O)OCC=C)C1c1cn(-c2ccccc2)nc1-c1ccco1	-3	-12	?	4%	3.7µM*
Cc1csc(NC(=O)c2cc(-c3ccco3)nc3ccccc23)n1	9	7	9%	-3%	69%
COC(=O)C1=C(C)N(Cc2ccccc2)C(=NCCCCO)N[C@H]1c1cccc(C(F)(F)F)c1	-2	-5	?	-6%	?
Nc1ccc(C2=Nc3cccc4cccc(c34)N2)cc1	8	7	?	-28%	20%
COc1ccc(CNC(=O)c2ccc(S(=O)(=O)N3CCCC3)cc2)cc1OC	-4	-18	/	-4%	?
COc1cccc(/C=N/NC(=O)c2ccoc2C)c1	42*	57*	190%	13µM*	293%
CC(C)Sc1nc(N2CCOCC2)c2c3c(sc2n1)COC(C)(C)C3	-2	-20	?	1%	?
Cc1occc1-c1nnc(SCC(=O)N2CCCC(C)C2)o1 (configuration not stated)	/	/	-19%	/	?
Cc1cc(N2CCN(C)CC2)nc2ccc(NC(=O)CCC(=O)NCCc3ccc(Cl)cc3)cc12	1	-13	12µM*	-3%	11%
COc1ccc2[nH]cc(CCN)c2c1	-2	-3	?	-1%	-5%
CCN1C(=NCCc2cccs2)N[C@@H](c2cccs2)C(C(=O)OC)=C1C	-6	-4	7.4µM*	-2%	?
Cc1csc(CN(C)C(=O)CC2C(=O)NCCN2Cc2ccc(Cl)c(F)c2)n1 (configuration not stated)	5	33	-10%	-4%	9.3µM*

Screening data: PubChem BioAssay, National Center for Advancing Translational Sciences (NCATS)
